Each structure is given as a SMILES string. A number with no mark means an inactive call. Results filed as inconclusive are left out. Calls of active or inactive are those of the source. Unless noted, calls come from the whole dose curve; as a rule, active = well fitted curve in the direction sought with a large enough effect; inconclusive = small, poorly fitted or top-dose-only effect, or another doubt; inactive = no such curve, though single readings can be large; an effect the other way counts as inactive or inconclusive.

Consider eight compounds from PubChem BioAssay (NCATS).

The target in assay [1] is Lysosomal acid glucosylceramidase (Homo sapiens) (UniProt P04062). Description: Glucocerebrosidase-p2 (AID 348; in the data active = potency below about 10 µM; note: potency is the fitted concentration of half-maximal effect). To be noted: purified GBA, blue fluorogenic substrate, 40 min. The gist of the method: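 Normal human glucocerebrosidase (0.2 nM) with blue fluorogenic substrate (80 uM final) in citrate/phosphate pH 5.9 with 10mM sodium taurocholate, 0.01% tween-20; 40 min RT, NaOH/glycine stop; fluorescence Ex 365/Em 440; AC50 from a titration from 0.6 nM upwards.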
Lysosomal acid glucosylceramidase (Homo sapiens), sequence (P04062 whole entry, looked up): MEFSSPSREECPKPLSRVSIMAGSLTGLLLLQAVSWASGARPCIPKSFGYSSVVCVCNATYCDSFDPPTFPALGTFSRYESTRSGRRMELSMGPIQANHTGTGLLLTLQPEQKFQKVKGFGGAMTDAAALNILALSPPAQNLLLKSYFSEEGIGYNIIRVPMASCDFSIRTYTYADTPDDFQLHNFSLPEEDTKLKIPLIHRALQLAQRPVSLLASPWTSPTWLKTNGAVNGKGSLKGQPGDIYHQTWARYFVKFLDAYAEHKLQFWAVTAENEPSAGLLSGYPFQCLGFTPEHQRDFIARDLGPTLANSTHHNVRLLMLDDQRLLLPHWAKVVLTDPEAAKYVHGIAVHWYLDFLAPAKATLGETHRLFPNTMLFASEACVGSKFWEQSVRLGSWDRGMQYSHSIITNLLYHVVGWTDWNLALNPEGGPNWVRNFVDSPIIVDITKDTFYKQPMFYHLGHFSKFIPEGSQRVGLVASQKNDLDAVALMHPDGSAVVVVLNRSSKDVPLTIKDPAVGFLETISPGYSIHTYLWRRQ

Assay [2] in a line: AP1 Signaling Pathway (AID 357; active = well fitted curve in either direction with a large enough effect, not every such curve was filed as active;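 note: ME-180 reporter cells stimulated with EGF at its EC50 level; % is set by controls: 0 for no effect and ±100 for the full control effect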). To be noted: ME-180 AP-1-bla reporter, EGF-induced, beta-lactamase ratio, 5 h; at 7.69 µM (top of the series) unless noted. The gist of the method:
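Beta-lactamase reporter under AP-1 response element, ME-180 background. Stimulus: EC50 EGF. Compound exposure 5 h, 37 °C. Detection: CCF4, 2.5 h RT, 460/530 nm. Values: AC50 from titration.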

Assay [3] is described as follows: NFAT Signaling Pathway (AID 444; active = well fitted curve in either direction with a large enough effect, not every such curve was filed as active;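 note: carbachol stimulus at about its EC50 of 1 µM final; % is set by controls: 0 for no effect and ±100 for the full control effect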). Particulars: Jurkat NFAT-bla M1, carbachol, beta-lactamase ratio, 5 h; at 7.69 µM (top of the series) unless noted. The gist of the method:
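Read-out: CCF4 FRET ratio (460 nm/530 nm) after 1 h RT dye loading, used for %activity and AC50 from titration series. Cells: Jurkat NFAT-β-lactamase/M1 line, treated with compound plus 1 uM carbachol for 5 h, 37 °C.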

A short description of assay [4]: Stat Signaling Pathway (AID 446; active = well fitted curve in either direction with a large enough effect, not every such curve was filed as active;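 note: ME-180 cervical cancer cells given 40 pM IL-6 alongside compound; SIE-controlled beta-lactamase reporter measured as 460/530 nm FRET emission ratio; % is set by controls: 0 for no effect and ±100 for the full control effect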). Particulars: ME-180 (cervical carcinoma) SIE beta-lactamase reporter, IL-6 stimulated, 5 h; at 7.69 µM (top of the series) unless noted. The gist of the method: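 Overnight-plated ME-180 cells bearing a STAT Inducible Element beta-lactamase reporter; 5 h co-exposure to compound and 40 pM IL-6; values normalized to 300 pM IL-6 and 125 nM JAK inhibitor controls.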

Assay [5] has as its target Glucocorticoid receptor (Homo sapiens) (UniProt P04150). The assay can be described thus: GR-GFP Redistribution (AID 450;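 active = compounds whose dose series gives a full or clear partial fitted curve of increased nuclear translocation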; note: potency is the fitted concentration of half-maximal effect). Particulars: U2OS GR-GFP nuclear translocation, laser cytometry, 2 h.
For assay [6] the target is unchanged. The assay can be described thus: GR-EFC Redistribution (AID 451; calls by dose curve; note: potency is the fitted concentration of half-maximal effect). To be noted: CHO-K1 GR-EFC translocation, beta-gal luminescence, 2 h. The method, boiled down:
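Translocation of GR-ED fusion to nuclear EA restores b-gal, read by luminescence after 1 h room-temperature detection. Engineered CHO-K1 biosensor cells, 1,000/well, exposed 2 h at 37 C to titrations up to 46 uM final.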

In assay [7] the target is Mitogen-activated protein kinase 10 (Mus musculus) (UniProt Q61831). The assay can be described thus: JNK3 AlphaScreen Assay (AID 530; active = well fitted curve in either direction with a large enough effect, not every such curve was filed as active;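 note: kinase came from lysate of stimulated human HepG2 cells; signal reports phosphorylation of biotinylated GST-cJun 1-79 at Ser73 with 10 µM ATP; % is set by controls: 0 for no effect and ±100 for the full control effect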). The gist of the method:
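Kinase buffer: 20 mM Tris-HCl pH 7.6, 10 mM MgCl2, 1 mM DTT, 0.1 mM Na3VO4, 0.01% Tween-20; ATP 10 uM. Substrate biotin-GST-cJun(1-79), enzyme from activated HepG2 lysates. Detection by Ser73 phospho-antibody AlphaScreen.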

Assay [8] addresses 3',5'-cyclic-AMP phosphodiesterase 4B (Homo sapiens) (UniProt Q07343). Description: qHTS Assay for Inhibitors of PDE-IV (AID 607; active = well fitted activation curve with a large enough effect in the main read-out, with a control signal flat, not every such curve was filed as active; note: % of control where 0% means no effect). The method, boiled down: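 Live HEK293 cells with a modified cyclic nucleotide-gated (CNG) channel report intracellular cAMP via membrane-potential dye fluorescence (ex 535/em 590 nm). Endogenous PDE-IV was targeted. Compounds were tested at up to 22.9 uM final; RO 20-1724 100 uM served as control.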

In assay [9] the target is Dual specificity protein kinase CLK4 (Homo sapiens) (UniProt Q9HAZ1). Description: qHTS Assay for Inhibitors of CDC-like Kinase 4 (ADP-FP Assay) (AID 1795). Note: nearly all actives have a fitted effect of over 60% in size. Note: potency is the fitted concentration of half-maximal effect. The method, boiled down: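 Inhibition of ADP formation by 6.25 nM Clk4 is measured using 1 uM ATP and 100 uM RS repeat peptide over one hour. Produced ADP displaces a fluorescent tracer from antibody, lowering polarization.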
Dual specificity protein kinase CLK4 (Homo sapiens), sequence (Q9HAZ1 whole entry, looked up): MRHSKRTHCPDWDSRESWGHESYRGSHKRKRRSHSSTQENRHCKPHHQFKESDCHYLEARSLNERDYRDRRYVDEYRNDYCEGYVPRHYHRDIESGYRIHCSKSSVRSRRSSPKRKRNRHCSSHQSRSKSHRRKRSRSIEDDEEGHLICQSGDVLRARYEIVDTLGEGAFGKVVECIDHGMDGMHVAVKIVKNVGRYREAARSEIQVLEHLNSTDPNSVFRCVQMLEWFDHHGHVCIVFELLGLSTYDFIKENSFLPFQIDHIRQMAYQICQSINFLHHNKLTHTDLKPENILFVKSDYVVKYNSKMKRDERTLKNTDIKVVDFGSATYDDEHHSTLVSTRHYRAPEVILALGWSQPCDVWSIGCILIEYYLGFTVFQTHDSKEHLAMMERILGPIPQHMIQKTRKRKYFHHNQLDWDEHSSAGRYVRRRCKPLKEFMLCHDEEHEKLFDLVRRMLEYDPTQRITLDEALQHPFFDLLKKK
A general note: qHTS replaces the single test concentration by a dilution series.

Assay [10] addresses Ubiquitin carboxyl-terminal hydrolase 1 (Homo sapiens) (UniProt O94782). Description: Inhibitors of USP1/UAF1: Pilot qHTS (AID 504865).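 Note: rhodamine fluorescence freed from ubiquitin-rhodamine substrate followed over time; top concentration of the series differs between compounds; % is set by controls: 0 for no effect and ±100 for the full control effect; nearly all actives have a fitted effect of over 35% in size.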 The method, boiled down:
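Kinetic fluorescence assay: 1nM USP1/UAF1, 15 min compound preincubation, then 150nM Ub-Rho; 480/540 nm.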

Assay [11] is described as follows: Primary qHTS for small molecule stabilizers of the endoplasmic reticulum resident proteome: Secreted ER Calcium Modulated Protein (SERCaMP) assay (AID 1508630). Note: % is set by controls: 0 for no effect and ±100 for the full control effect. The gist of the method:
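The SH-SY5Y reporter protocol was run at 3 concentrations up to 38.3 uM (primary) or 11 concentrations (follow-up): 16 h compound, 100 nM thapsigargin for 4 h, then extracellular luciferase luminescence.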

Assay [12] concerns the target Cytochrome P450 1A2 (Homo sapiens) (UniProt P05177). Description: p450-cyp1a2 (AID 410; calls by dose curve; note: potency is the fitted concentration of half-maximal effect). The method, boiled down: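 Read-out is luminescence from luciferin produced by CYP1A2 demethylation of Luciferin-ME (100uM, at Km). Detection reagent stopped the 60 min NADPH-dependent reaction; signals were normalized to 57 uM furafylline.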
Assay [13] has as its target Cytochrome P450 3A4 (Homo sapiens) (UniProt P08684). Description: qHTS Assay for Inhibitors and Substrates of Cytochrome P450 3A4 (AID 884). Note: nearly all actives have a fitted effect of over 50% in size. Note: potency is the fitted concentration of half-maximal effect. The gist of the method: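 Luminescent readout of luciferin produced by CYP3A4 (20 nM) dealkylation of Luciferin-PPXE, 25 uM (its KM). NADPH-driven reaction ran 60 min at RT after 10 min compound preincubation; data scaled to 57 uM ketoconazole as 100% inhibition.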

Assay [14] has the same target. Description: qHTS Assay for Activators of Cytochrome P450 3A4 (AID 885). Note: nearly all actives have a fitted effect of over 65% in size. Note: potency is the fitted concentration of half-maximal effect. The method, boiled down: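 Using 20nM recombinant human CYP3A4 in potassium phosphate (200mM), substrate Luciferin-PPXE at 25uM, luminescent luciferin detection followed a 60-min RT NADPH reaction; data scaled to 57 uM ketoconazole.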
The target of assay [15] is Cytochrome P450 2C19 (Homo sapiens) (UniProt P33261). Description: qHTS Assay for Inhibitors and Substrates of Cytochrome P450 2C19 (AID 899). Note: potency is the fitted concentration of half-maximal effect; nearly all actives have a fitted effect of over 60% in size. The gist of the method:
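Reactions contain 5nM enzyme, 10uM Luciferin-H EGE (KM) and 50mM KPO4; compound preincubates 10 min at 37C, NADPH regeneration starts turnover for 60 min. Luminescence after detection reagent gives activity.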

Cytochrome P450 1A2 (Homo sapiens), sequence (P05177 whole entry, looked up): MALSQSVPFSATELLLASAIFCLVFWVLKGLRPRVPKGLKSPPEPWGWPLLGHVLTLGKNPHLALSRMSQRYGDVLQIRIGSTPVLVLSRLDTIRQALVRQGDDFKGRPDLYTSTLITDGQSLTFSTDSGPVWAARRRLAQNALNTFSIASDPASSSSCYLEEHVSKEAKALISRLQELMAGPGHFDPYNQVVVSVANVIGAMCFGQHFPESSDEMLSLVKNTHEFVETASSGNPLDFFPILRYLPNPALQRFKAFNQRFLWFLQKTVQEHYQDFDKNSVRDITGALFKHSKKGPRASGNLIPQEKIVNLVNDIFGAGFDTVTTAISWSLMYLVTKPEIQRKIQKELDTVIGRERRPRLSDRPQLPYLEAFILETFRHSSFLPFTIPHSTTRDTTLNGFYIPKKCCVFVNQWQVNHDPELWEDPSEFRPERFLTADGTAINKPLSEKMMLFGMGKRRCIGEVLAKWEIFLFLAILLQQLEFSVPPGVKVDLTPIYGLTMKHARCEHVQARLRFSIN
Glucocorticoid receptor (Homo sapiens), sequence (P04150 whole entry, looked up): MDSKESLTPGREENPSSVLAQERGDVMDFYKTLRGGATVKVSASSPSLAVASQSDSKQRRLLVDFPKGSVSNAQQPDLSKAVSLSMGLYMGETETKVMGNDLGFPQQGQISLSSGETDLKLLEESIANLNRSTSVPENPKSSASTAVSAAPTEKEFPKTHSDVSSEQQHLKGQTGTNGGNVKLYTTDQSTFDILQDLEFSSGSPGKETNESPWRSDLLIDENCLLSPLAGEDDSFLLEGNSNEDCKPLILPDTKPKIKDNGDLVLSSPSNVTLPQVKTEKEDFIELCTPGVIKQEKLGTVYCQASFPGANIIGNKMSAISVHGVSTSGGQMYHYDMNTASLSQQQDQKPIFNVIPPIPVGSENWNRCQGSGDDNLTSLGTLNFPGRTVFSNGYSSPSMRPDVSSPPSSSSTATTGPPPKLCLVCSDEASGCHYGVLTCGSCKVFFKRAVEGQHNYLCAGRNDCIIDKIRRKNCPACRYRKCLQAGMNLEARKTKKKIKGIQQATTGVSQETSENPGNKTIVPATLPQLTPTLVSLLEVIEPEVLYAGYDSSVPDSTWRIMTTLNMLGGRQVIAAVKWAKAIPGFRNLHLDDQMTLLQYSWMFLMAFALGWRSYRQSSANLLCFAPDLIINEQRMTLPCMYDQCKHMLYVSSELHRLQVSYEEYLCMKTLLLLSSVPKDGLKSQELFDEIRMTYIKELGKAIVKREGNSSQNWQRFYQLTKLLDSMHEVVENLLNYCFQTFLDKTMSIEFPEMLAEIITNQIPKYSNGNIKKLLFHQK
Cytochrome P450 3A4 (Homo sapiens), sequence (P08684 whole entry, looked up): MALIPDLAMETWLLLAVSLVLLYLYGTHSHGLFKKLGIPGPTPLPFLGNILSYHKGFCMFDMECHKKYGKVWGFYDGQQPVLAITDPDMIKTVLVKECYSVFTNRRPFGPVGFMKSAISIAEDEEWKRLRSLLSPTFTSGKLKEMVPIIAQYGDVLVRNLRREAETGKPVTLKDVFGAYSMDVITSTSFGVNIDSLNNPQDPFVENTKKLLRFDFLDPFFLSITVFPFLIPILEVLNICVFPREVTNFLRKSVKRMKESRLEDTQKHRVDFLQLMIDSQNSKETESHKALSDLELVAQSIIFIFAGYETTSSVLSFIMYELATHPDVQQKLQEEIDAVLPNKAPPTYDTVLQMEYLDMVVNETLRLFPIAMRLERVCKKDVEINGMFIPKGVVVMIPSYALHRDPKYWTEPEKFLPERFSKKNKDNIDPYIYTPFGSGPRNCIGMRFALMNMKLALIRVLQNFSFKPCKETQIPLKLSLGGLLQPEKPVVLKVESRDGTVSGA
3',5'-cyclic-AMP phosphodiesterase 4B (Homo sapiens), sequence (Q07343 whole entry, looked up): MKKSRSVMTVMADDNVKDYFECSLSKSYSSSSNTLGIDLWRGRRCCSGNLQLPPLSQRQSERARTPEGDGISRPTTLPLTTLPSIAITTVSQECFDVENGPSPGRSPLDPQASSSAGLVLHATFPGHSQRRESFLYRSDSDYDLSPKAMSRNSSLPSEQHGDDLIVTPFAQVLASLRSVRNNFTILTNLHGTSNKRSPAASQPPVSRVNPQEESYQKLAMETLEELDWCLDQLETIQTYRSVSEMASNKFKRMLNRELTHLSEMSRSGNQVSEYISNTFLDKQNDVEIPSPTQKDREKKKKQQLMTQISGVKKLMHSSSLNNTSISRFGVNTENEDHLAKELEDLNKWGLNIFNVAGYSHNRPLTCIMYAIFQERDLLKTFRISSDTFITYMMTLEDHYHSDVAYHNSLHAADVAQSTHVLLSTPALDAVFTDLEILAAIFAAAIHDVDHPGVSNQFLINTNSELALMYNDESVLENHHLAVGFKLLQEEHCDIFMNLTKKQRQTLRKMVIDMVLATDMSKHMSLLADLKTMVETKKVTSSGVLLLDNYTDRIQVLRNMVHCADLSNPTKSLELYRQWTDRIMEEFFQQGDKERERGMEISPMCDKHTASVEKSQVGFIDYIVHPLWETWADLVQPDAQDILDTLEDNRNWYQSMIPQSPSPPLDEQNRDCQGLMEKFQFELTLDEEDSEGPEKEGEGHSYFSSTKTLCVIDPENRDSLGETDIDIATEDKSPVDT
Ubiquitin carboxyl-terminal hydrolase 1 (Homo sapiens), sequence (O94782 whole entry, looked up): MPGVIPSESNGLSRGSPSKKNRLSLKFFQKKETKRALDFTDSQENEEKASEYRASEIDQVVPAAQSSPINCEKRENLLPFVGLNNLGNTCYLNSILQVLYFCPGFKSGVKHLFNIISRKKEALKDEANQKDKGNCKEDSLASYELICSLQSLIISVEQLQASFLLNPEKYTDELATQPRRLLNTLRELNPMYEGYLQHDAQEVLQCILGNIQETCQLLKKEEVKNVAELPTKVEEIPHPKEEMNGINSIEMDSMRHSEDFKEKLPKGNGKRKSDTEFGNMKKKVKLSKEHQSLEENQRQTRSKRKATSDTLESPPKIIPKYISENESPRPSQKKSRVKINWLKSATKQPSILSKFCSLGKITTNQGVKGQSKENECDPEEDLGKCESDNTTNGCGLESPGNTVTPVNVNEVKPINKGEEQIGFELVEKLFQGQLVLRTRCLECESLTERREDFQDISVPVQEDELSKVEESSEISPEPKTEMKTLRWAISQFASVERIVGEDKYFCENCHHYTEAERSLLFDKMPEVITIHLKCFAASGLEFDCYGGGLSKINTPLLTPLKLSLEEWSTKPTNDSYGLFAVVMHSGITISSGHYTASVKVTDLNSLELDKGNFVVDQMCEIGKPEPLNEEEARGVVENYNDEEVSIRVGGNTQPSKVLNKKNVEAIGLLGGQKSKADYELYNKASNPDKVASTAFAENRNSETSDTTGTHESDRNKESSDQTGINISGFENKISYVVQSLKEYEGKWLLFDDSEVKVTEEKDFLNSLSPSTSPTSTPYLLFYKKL
Cytochrome P450 2C19 (Homo sapiens), sequence (P33261 whole entry, looked up): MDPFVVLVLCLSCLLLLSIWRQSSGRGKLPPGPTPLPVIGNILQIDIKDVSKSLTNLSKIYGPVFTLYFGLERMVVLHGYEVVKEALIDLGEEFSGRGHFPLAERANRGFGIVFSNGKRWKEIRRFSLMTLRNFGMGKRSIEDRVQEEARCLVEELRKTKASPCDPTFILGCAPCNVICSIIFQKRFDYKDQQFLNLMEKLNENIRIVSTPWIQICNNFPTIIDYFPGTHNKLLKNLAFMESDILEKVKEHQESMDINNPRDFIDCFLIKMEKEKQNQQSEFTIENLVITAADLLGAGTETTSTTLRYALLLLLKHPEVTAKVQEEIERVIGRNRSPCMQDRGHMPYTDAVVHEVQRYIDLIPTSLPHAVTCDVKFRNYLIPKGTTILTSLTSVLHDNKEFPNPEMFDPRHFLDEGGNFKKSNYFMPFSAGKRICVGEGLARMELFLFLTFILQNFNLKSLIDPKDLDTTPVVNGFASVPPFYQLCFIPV

With `Cc1cnc(CNc2cc(-c3c(C)noc3C)ncn2)cn1`, the Potency in assay [1] is > 11.4 µM; in assay [5], > 46 µM; in [6] it was > 46 µM. In addition, the values for the activity change, negative = inhibition in assay [2] and in [3] were 23.4% and 7.12%, respectively. For the same compound, the activity, negative = inhibition in assay [4] is 12.1%. The Potency entry in assay [7], in assay [8], in [9] and in assay [10] was “inactive” throughout. In addition, in [11], the outcome was inactive.

In the case of `COCCn1c(=O)cnc2cnc(N(C)C)nc21`, the Potency in [1] is > 11.4 µM; in assay [6] it was > 46 µM. Moreover, the results for the activity change, negative = inhibition in [2] and in assay [3] were 8.38% and 7.07%, respectively. Further, in [4], the activity, negative = inhibition is -2.06%. The Potency entry in assay [7], in assay [8], in assay [9] and in [10] was “inactive” in each case. In [11], the result was inactive.

Take `COCCn1c(=O)c(-c2ccc(Cl)cc2)nc2cnc(N(C)C)nc21`: the activity change, negative = inhibition in assay [2] was -3.17%; in assay [3], -3.15%. Besides, the Potency is 1 µM (active) in [12], > 9.22 µM in assay [5] and > 46 µM in assay [6]. Also, the Potency entry in assay [8], in assay [9] and in [10] was “inactive” in each case. For the same compound, the outcome in assay [11] was inactive.

`CN(C)C(=O)c1ccc(-c2cncnc2Nc2ccc(F)cc2)cc1`: the activity change, negative = inhibition is -12.8% in assay [2] and 5.12% in assay [3]. Also, the activity, negative = inhibition in assay [4] is 9.71%. In addition, the Potency in [5] and in assay [6] was > 46 µM each time. For the same compound, the Potency result in assay [7], in assay [9] and in assay [10] was “inactive” each time. Besides, the outcome in [11] was inactive.

Consider `c1ccc(CNc2ccnc(-c3cccnc3)n2)cc1`, for which the Potency in assay [1] was > 11.4 µM; in [12] it was 0.251 µM (active); in [5], > 46 µM; in assay [6] it was > 46 µM; in assay [13], 0.631 µM (active); in [15], 2.51 µM (active). Besides, the activity change, negative = inhibition was -10.3% in assay [2] and 7.79% in assay [3]. Also, the Potency result in assay [7], in assay [14], in assay [9] and in [10] was “inactive” each time. Besides, the outcome in [11] was inactive.

Regarding `COc1cccc(-c2nccc(NCc3ccc(OC)cc3OC)n2)c1`, the results for the activity change, negative = inhibition in [2] and in assay [3] were -28.1% and -2.27%, respectively. Further, the Potency is 1 µM (active) in assay [12]; > 46 µM in assay [5]; > 46 µM in assay [6]; 3.16 µM (active) in assay [13]; 2.51 µM (active) in [15]. Moreover, in assay [4], the activity, negative = inhibition was -11.4%. Moreover, the Potency entry in [7], in assay [14], in assay [9] and in [10] was “inactive” each time. Also, the outcome in assay [11] was inactive.

For `COc1ccc(CNc2ncncc2-c2ccoc2)c(OC)c1`, the Potency in assay [1] was > 11.4 µM; in assay [6], > 46 µM; in assay [9], 14.1 µM (active). Further, the results for the activity change, negative = inhibition in [2] and in [3] were -9.49% and 5.94%, respectively. The activity, negative = inhibition in assay [4] was -9.38%. The Potency result in [7], in [8] and in assay [10] was “inactive” in each case. Moreover, the result in assay [11] was inactive.

In the case of `Cc1cnc(CNc2cc(-c3ccccc3C)ncn2)cn1`, the Potency in assay [1] is > 11.4 µM; in assay [5], > 46 µM; in assay [6], > 46 µM; in [14], 3.16 µM (active). Further, the figures for the activity change, negative = inhibition in assay [2] and in [3] were -5.18% and 14%, respectively. In addition, in assay [4], the activity, negative = inhibition is 4.06%. Further, the Potency entry in assay [7], in [8], in assay [13], in assay [9] and in [10] was “inactive” in each case. In addition, in assay [11], the outcome was inactive.
